According to PubChem BioAssay (NCATS):
Inconclusive results are not listed. Active and inactive are the calls of the source. Unless noted, calls come from the whole dose curve; as a rule, active = well fitted curve in the direction sought with a large enough effect; inconclusive = small, poorly fitted or top-dose-only effect, or another doubt; inactive = no such curve, though single readings can be large; an effect the other way counts as inactive or inconclusive.

How the values were obtained:
[1] = Cytometric Cell-Based qHTS for Inhibitors of the mTORC1 Signaling Pathway in MEF (Tsc2-/-, p53-/-) Cells (AID 2660);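 note: Tsc2 and p53 null MEFs carrying empty vector with compound for 24 h; percent of cells above a phospho-rpS6 to PI ratio cutoff in each well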
How it was run: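 Cells are plated, treated with compound for 24 hrs at 37 degree Celsius, then fixed, blocked and immunostained for phospho-rpS6 Ser235/236. Propidium iodide counterstain follows. Per-well % positive cells is derived from the PI-normalized phospho-S6 signal.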

[2] = High Content Imaging Cell-Based qHTS for Inhibitors of the mTORC1 Signaling Pathway in MEF (Tsc2-/-, p53-/-) Cells (AID 2666); settings: at 38.3 µM (top of the series);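 note: percent of cells scored positive for phospho-rpS6 Ser235/236 immunostaining by imaging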
How it was run: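 Cells were plated, dosed with compound after 24 hrs, and incubated another 24 hrs at 37 degree Celsius. Fixed cells were immunostained for phospho-rpS6 Ser235/236 and counterstained, and the normalized signal was scored as % active cells against rapamycin and DMSO controls.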

[3] = High Content Imaging Cell-Based qHTS for Inhibitors of the mTORC1 Signaling Pathway in MEF Cells (AID 2667);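 note: Tsc2-/- p53-/- MEFs stably re-expressing wild-type Tsc2 exposed 24 h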
How it was run: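 Immunofluorescence for rpS6 phosphorylation in MEFs of Tsc2-/-, p53-/- background rescued with WT Tsc2. Compound exposure lasted 24 hrs. Inhibition was scored against rapamycin-treated control wells.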

[4] = Cytometry Cell-Based qHTS for Inhibitors of the mTORC1 Signaling Pathway in MEF cells (AID 2668);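 note: Tsc2-/- p53-/- mouse embryonic fibroblasts stably re-expressing wild-type Tsc2; percent cells positive for phospho-rpS6 Ser235/236 relative to propidium iodide stain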
How it was run: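 Read-out: phospho-rpS6 Ser235/236 immunofluorescence normalized to propidium iodide intensity, scored as % active cells against a rapamycin (7.5 nM) threshold. Cells: Tsc2-/-, p53-/- MEFs stably expressing WT Tsc2, compound-treated 24 hrs at 37 degree Celsius.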

[5] = target: Ubiquitin carboxyl-terminal hydrolase 2 (Homo sapiens) (UniProt O75604); test: qHTS Validation Assay for Inhibitors of Ubiquitin-specific Protease USP2a Using CHOP2 as the Reporter (AID 463106)
How it was run: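 10nM USP2 core + cpd, 30min RT; add 25nM Ub-CHOP2/25nM substrate; 60min RT; FI 485/531nm. Buffer Tris pH 8.0, CaCl2, BME, CHAPS. Norm. to NEM = 100% inhibition; time-zero read flags fluorescent artifacts.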

[6] = target: DNA polymerase III PolC-type (Bacillus subtilis (strain 168)) (UniProt P13267); test: qHTS Validation Assay for the Inhibitors of DNA Replication in Gram-Positive Bacteria (AID 485295);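 note: reconstituted holoenzyme with PolC plus beta clamp SSB and primase; PicoGreen fluorescence of double-stranded DNA made on primed circular M13 template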
How it was run: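 PicoGreen fluorescence (ex 480–485/em 535–540 nm) reports dsDNA synthesized on ssM13Gori template with dNTPs/NTPs. Enzyme: holoenzyme rebuilt from purified PolC, beta subunit, SSB and primase. Compound preincubated before substrate addition; RT throughout.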

[7] = target: Tumor susceptibility gene 101 protein (Homo sapiens) (UniProt Q99816); test: qHTS Validation Assay for Iinhibitors of HIV-1 Budding by Blocking the Interaction of PTAP/TSG101 (AID 485342; calls by dose curve)
How it was run: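 FP read-out: FITC-PTAP peptide, 50 nM final, binding Tsg101 binding domain, 10 uM final; 20 min r.t.; 10 mM HEPES pH 7.5, 0.15 M NaCl, 0.01% Tween 20, 3 mM EDTA, 0.1 mM TCEP.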

[8] = qHTS Validation Assay to Find Inhibitors of Chronic Active B-Cell Receptor Signaling (AID 485345; active = well fitted curve in the direction sought with a large enough effect in the main read-out, with a control signal flat, not every such curve was filed as active)
How it was run: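 Read-out: ratio of filter-corrected green (IkappaBalpha fusion) to red (native) luciferase signal in doxycycline-induced TMD8 cells after 4 h at 37C. Titration spanned 46 uM–3 nM; Data were normalised to basal cells and 10 uM MG-132 wells.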

[9] = target: Beta-2 adrenergic receptor (Homo sapiens) (UniProt P07550); test: qHTS validation assay of beta-arrestin-biased ligands of beta2-adrenergic receptor (AID 485366)
How it was run: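 Values derive from curve-fitted %Activity of a luminescent beta-arrestin recruitment reporter; compounds tested up to 46 microM on Tango cells for 18 hr at 37 degrees C, 5% CO2.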

[10] = target: ATP-dependent 6-phosphofructokinase (Trypanosoma brucei brucei) (UniProt O15648); test: qHTS Validation Assay to Find Inhibitors of T. brucei phosphofructokinase (AID 485368); settings: T. brucei PFK enzyme assay, qHTS 7-point titration; at 57.5 µM (top of the series)
How it was run: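 Enzyme reaction in triethanolamine buffer pH 8.0 with 5 mM MgCl2, 0.01% Tween20 and 0.1% BSA; PFK 1.25 nM, F6P 0.5 mM, ATP 0.1 mM, 45 min RT. ADP quantified by ADP-Glo.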

[11] = target: Thioredoxin reductase 1, cytoplasmic (Rattus norvegicus) (UniProt O89049); test: qHTS Assay for Substrates of Mammalian Selenoprotein Thioredoxin Reductase 1 (TrxR1) (AID 488772);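 note: NADPH fluorescence in the first read after selenite addition and not the 8 min delta; a drop in NADPH fluorescence below the no-compound background marks a TrxR1 substrate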
How it was run: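 Quantitative HTS in Tris-HCl buffer at pH 7.5 with EDTA and Tween-20, using rat TrxR1, 400 uM NADPH and 400 uM selenite (final). A fall in initial NADPH fluorescence relative to background marked substrate behaviour.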

[12] = target: Thioredoxin reductase 1, cytoplasmic (Rattus norvegicus) (UniProt O89049); test: qHTS Assay for Inhibitors of Mammalian Selenoprotein Thioredoxin Reductase 1 (TrxR1) (AID 488773);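 note: drop in NADPH fluorescence over an 8 min run after selenite addition; nearly all actives have a fitted effect of over 40% in size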
How it was run: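 Steps: enzyme (90 nM) plus NADPH (400 uM final), 5 min at ~22 deg C; compound added, 15 min; selenite (400 uM final) added; fluorescence followed for 8 min. Concentration-response curves derived from the normalized delta values.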

[13] = target: Flap endonuclease 1 (Homo sapiens) (UniProt P39748); test: qHTS Validation Assay for the Inhibitors of Human Flap endonuclease 1 (FEN1) (AID 488816)
How it was run: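 Readings taken at 0 and 15 min after starting the reaction with 50 nM (final) substrate supplied the signal. Compounds had first sat with 10 nM FEN1 reagent for 15 min at room temperature. Values come from Hill-equation concentration-response fits.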

[14] = target: M-phase phosphoprotein 8 (Homo sapiens) (UniProt Q99549); test: qHTS Validation Assay for Inhibitors for MPP8 Chromodomain Interactions with Methylated Histone Tails (AID 488949); note: nearly all actives have a fitted effect of over 55% in size; note: potency is the fitted concentration of half-maximal effect
How it was run: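 AlphaScreen read-out: streptavidin donor and nickel chelate acceptor beads (final 10 ug/mL), 30 min in the dark at RT. Complex of 50 nM MPP8 and 50 nM b-H3(1-18)K9me3 peptide had been exposed to compounds for 30 min beforehand.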

[15] = target: Chromobox protein homolog 1 (Homo sapiens) (UniProt P83916); test: qHTS Validation Assay for Inhibitors of HP1-beta Chromodomain Interactions with Methylated Histone Tails (AID 488953);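 note: loss of AlphaScreen luminescence from HP1-beta binding biotinylated H3K9me3 peptide; nearly all actives have a fitted effect of over 50% in size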
How it was run: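 HP1-beta (50 nM) was preincubated 30 min at room temperature with biotinylated H3(1-18)K9me3 peptide (50 nM) in PBS pH 7.4, 0.01% Tween-20, then with compounds 30 min. AlphaScreen signal was read after streptavidin donor/nickel chelate acceptor beads (10 ug/mL final).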

[16] = target: Methanococcus maripaludis chaperonin (MmCpn) (UniProt Q6LX38); test: High-Throughput Screening for Modulators of Cytosolic Chaperonin Activity: MmCpn Primary Screen (AID 488978);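 note: 50 nM MmCpn enzyme hydrolysing 30 µM ATP at 37 °C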
How it was run: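 ADP formation read by HTRF Transcreener, 665/590 nm emission after 320 nm excitation. Enzyme: archaeal chaperonin at 50 nM final; substrate ATP 30 uM final; 10 min, 37C, after 5 min compound preincubation at RT.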

[17] = Validation screen for small molecules that induce DNA re-replication in MCF 10A normal breast cells (AID 463097); note: nearly all actives have a fitted effect of over 60% in size
How it was run: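 250 MCF 10A cells/well; compound pin-transferred; 48 hr, 37 C, 5% CO2; Hoechst 40 min; imaged 405/500-530 nm. Hits = more high-intensity nuclei.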

[18] = Quantitative high throughput screen for delayed death inhibitors of the malarial parasite plastid, 96 hour incubation (AID 488745); note: nearly all actives have a fitted effect of over 70% in size
How it was run: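 P. falciparum carrying an integrated firefly luciferase reporter, grown in erythrocytes (2% hematocrit, 0.1% parasitemia final) in RPMI 1640/0.5% Albumax, was exposed to compound for 96 h (two generations) at 37 C, 5% CO2. Luminescence decrease indicated growth inhibition.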

[19] = Quantitative high throughput screen for delayed death inhibitors of the malarial parasite plastid, 48 hour incubation (AID 488752); note: nearly all actives have a fitted effect of over 65% in size
How it was run: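 Erythrocytes infected with P. falciparum carrying an integrated firefly luciferase reporter (2% hematocrit, 0.1% parasitemia final) were exposed to compounds in RPMI 1640/0.5% Albumax for 48 h at 37 C, 5% CO2. Growth inhibition was scored as reduced luminescence.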

[20] = target: Transient receptor potential cation channel subfamily V member 1 (Homo sapiens) (UniProt Q8NER1); test: HTS Assay for Compounds that Act as Enhancers of the Vanilloid Receptor 1 (AID 488979)
How it was run: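 Calcium influx kinetics via Fluo-8 (480/520 nm) in TRPV1-expressing cells, 2000/well cultured overnight at 35.5C. Compound-alone read 3 min (agonist phase), followed by EC20 capsaicin challenge for 2 min (enhancer phase).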

Measured: Potency

Sequence of Flap endonuclease 1 (Homo sapiens) (P39748 whole entry, looked up): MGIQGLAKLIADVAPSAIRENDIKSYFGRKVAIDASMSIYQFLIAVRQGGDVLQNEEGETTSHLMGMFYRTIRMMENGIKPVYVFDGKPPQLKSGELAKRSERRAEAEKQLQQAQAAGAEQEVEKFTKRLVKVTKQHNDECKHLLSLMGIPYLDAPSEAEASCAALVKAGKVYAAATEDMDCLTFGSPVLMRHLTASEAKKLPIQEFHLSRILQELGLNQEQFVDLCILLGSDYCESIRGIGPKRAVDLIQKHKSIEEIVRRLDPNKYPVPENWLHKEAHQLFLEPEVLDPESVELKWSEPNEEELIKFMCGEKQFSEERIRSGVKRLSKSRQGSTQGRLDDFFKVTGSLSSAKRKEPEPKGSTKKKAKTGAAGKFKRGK
Sequence of Tumor susceptibility gene 101 protein (Homo sapiens) (Q99816 whole entry, looked up, the tested form may be a part): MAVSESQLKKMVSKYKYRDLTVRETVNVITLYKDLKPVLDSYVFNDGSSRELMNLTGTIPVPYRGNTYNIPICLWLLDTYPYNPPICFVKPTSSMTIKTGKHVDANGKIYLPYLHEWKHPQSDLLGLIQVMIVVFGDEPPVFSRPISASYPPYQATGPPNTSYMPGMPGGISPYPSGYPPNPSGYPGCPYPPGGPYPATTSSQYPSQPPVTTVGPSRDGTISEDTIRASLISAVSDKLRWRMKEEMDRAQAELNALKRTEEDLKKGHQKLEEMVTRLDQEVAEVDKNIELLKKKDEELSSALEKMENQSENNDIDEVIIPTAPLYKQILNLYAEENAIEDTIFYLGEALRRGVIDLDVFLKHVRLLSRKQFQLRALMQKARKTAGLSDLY
Sequence of Beta-2 adrenergic receptor (Homo sapiens) (P07550 whole entry, looked up): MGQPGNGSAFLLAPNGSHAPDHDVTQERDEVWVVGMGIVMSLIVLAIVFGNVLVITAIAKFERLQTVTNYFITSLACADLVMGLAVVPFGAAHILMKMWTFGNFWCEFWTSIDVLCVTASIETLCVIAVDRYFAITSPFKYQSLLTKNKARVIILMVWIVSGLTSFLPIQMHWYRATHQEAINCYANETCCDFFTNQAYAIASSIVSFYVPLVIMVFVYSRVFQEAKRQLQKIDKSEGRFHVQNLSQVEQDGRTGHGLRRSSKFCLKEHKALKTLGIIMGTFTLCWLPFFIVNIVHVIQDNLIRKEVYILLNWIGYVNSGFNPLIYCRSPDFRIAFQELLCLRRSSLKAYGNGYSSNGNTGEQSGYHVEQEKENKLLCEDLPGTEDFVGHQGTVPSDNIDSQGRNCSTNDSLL
Sequence of M-phase phosphoprotein 8 (Homo sapiens) (Q99549 whole entry, looked up): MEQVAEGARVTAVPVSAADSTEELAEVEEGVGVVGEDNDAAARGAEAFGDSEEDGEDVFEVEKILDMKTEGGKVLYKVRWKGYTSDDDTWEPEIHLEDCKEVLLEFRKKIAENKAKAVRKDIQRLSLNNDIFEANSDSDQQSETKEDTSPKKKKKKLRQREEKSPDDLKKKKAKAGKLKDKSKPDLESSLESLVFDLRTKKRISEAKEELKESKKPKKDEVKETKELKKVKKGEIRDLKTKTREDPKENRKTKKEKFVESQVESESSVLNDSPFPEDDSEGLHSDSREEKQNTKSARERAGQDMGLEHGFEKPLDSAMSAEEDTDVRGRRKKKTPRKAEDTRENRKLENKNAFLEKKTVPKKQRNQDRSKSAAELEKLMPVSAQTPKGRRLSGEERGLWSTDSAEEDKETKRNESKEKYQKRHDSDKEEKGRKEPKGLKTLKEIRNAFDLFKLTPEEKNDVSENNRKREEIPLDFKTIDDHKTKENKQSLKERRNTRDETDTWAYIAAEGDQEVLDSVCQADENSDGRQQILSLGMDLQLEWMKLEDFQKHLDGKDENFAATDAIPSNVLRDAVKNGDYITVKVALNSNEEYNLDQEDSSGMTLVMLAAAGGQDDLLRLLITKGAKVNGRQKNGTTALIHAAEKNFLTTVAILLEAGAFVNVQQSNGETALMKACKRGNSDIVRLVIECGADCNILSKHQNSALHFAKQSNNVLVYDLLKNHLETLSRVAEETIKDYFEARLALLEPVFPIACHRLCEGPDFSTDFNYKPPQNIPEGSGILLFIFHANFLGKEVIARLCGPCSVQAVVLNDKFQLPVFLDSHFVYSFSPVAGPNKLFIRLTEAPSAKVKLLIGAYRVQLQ
Sequence of DNA polymerase III PolC-type (Bacillus subtilis (strain 168)) (P13267 whole entry, looked up): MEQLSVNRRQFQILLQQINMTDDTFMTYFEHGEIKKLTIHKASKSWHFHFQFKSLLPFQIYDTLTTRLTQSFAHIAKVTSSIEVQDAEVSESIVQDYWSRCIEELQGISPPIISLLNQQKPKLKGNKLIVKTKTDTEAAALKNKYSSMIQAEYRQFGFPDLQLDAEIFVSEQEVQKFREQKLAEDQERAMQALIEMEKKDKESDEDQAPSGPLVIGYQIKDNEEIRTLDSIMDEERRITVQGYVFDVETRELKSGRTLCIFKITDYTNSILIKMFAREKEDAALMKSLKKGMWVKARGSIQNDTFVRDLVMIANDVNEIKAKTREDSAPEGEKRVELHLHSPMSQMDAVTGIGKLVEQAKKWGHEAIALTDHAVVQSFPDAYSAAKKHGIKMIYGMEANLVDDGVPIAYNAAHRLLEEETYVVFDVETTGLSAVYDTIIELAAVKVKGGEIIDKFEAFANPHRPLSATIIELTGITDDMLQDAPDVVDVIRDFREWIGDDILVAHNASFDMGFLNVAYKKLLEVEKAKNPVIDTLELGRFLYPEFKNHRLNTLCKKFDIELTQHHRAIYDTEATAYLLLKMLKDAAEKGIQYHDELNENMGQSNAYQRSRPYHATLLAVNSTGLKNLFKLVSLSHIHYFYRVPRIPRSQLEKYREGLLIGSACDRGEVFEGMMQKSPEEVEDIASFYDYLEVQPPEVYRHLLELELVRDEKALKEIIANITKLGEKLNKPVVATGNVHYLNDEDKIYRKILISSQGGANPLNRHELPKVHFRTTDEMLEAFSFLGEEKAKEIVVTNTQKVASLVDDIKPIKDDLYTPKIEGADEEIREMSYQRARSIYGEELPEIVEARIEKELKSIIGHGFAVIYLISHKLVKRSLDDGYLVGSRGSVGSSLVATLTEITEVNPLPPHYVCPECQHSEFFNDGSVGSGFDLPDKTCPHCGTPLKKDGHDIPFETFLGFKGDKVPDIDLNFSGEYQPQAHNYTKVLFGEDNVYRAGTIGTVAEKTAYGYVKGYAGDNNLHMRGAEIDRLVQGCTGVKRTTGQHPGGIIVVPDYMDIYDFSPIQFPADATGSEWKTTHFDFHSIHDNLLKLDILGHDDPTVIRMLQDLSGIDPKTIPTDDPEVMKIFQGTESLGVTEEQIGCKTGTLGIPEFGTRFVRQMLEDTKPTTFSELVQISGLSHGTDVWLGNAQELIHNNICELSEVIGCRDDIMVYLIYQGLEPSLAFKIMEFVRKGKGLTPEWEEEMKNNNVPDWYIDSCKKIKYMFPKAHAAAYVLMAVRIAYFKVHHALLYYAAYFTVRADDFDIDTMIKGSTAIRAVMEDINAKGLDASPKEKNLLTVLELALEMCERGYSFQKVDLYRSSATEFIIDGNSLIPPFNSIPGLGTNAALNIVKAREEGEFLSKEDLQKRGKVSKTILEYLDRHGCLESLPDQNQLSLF
Sequence of Ubiquitin carboxyl-terminal hydrolase 2 (Homo sapiens) (O75604 whole entry, looked up): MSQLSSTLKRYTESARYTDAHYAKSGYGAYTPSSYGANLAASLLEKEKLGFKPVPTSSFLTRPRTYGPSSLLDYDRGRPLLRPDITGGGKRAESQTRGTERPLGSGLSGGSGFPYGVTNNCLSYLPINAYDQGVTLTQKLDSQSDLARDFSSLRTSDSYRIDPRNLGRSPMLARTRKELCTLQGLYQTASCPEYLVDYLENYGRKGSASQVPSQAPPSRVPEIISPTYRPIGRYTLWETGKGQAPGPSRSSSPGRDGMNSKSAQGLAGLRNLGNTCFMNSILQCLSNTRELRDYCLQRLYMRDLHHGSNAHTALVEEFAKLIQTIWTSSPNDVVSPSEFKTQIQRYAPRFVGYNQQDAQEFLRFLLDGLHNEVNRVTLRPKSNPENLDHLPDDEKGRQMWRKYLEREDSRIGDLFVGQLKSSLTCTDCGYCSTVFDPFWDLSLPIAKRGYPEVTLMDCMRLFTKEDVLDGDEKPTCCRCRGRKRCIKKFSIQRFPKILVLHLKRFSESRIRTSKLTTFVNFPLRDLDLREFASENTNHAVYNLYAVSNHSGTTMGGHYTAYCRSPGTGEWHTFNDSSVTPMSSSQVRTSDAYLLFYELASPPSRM
Sequence of Chromobox protein homolog 1 (Homo sapiens) (P83916 whole entry, looked up): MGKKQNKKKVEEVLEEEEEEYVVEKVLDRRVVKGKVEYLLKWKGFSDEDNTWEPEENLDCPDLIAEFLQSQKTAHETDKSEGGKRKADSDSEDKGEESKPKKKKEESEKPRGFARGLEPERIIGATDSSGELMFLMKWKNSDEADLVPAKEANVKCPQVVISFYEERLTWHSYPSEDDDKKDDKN
Sequence of Thioredoxin reductase 1, cytoplasmic (Rattus norvegicus) (O89049 whole entry, looked up): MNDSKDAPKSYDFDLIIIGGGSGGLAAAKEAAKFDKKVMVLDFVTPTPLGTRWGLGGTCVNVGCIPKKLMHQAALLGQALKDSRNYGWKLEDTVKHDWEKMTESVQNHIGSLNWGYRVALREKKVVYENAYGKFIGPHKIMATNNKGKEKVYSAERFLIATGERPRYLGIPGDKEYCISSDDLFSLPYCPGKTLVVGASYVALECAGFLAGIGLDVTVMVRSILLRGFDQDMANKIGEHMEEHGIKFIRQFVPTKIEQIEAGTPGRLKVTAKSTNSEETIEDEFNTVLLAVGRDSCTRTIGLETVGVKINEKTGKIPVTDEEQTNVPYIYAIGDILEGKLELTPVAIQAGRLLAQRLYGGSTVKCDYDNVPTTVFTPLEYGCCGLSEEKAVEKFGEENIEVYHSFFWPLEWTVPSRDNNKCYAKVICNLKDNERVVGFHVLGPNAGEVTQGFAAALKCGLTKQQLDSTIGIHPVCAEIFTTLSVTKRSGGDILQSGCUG

CCOC(=O)[C@H](CCc1ccccc1)N[C@@H](C)C(=O)N1[C@H](C(=O)O)C[C@H]2CCCC[C@@H]21
inactive: [1] | [2] | [3] | [4] | [5] | [6] | [7] | [8] | [9] | [10] | [11] | [12] | [13] | [14] | [15] | [16]

CC(C)(C)NC[C@H](O)COc1nsnc1N1CCOCC1
inactive: [1] | [2] | [3] | [4] | [5] | [6] | [7] | [8] | [11] | [12] | [13] | [14] | [15] | [16]

CC(=O)OCC1=C(C(=O)O)N2C(=O)[C@@H](NC(=O)CSc3ccncc3)[C@H]2SC1
active: [14] 31.6 µM
inactive: [17] | [18] | [19] | [20]

CN=C(N)NCCC[C@H](N)C(=O)O
inactive: [1] | [2] | [3] | [4] | [5] | [6] | [7] | [8] | [9] | [10] | [11] | [12] | [13] | [14] | [15] | [16]

NC(N)=NCc1cccc(I)c1
inactive: [1] | [2] | [3] | [4] | [17] | [5] | [6] | [7] | [9] | [19] | [11] | [12] | [13] | [14] | [15] | [16] | [20]
